Compounds without any hit were thinned out: in the full panel of roughly 83,000, 20% have a hit.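 Method: cells in 96-well plates; compound added at one concentration; 48 h incubation; percent growth measured; values under 10 scored active.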 Values without a mark were called inactive. The source made the active and inactive calls.
How the values were obtained:
Assay in all cases: NCI-60 one-dose screen, 48 h (100 = growth as untreated, 0 = no growth, -100 = all killed)
Settings in all cases: 10 µM
[1] = test system: SK-MEL-2 melanoma
[2] = test system: EKVX NSCLC
[3] = test system: SN12C renal
[4] = test system: UO-31 renal
[5] = test system: TK-10 renal
[6] = test system: ACHN renal
[7] = test system: CAKI-1 renal
[8] = test system: A498 renal
[9] = test system: CCRF-CEM leukemia
[10] = test system: MOLT-4 leukemia
[11] = test system: RPMI-8226 leukemia
[12] = test system: OVCAR-8 ovarian
[13] = test system: OVCAR-5 ovarian
[14] = test system: OVCAR-4 ovarian
[15] = test system: SK-OV-3 ovarian
[16] = test system: IGROV1 ovarian
[17] = test system: OVCAR-3 ovarian
[18] = test system: HS 578T breast
[19] = test system: NCI/ADR-RES ovarian

SMILES | growth [1] | growth [2] | growth [3] | growth [4] | growth [5] | growth [6] | growth [7] | growth [8] | growth [9] | growth [10] | growth [11] | growth [12] | growth [13] | growth [14] | growth [15] | growth [16] | growth [17] | growth [18] | growth [19]
O=C(c1ccccc1)n1ccc(-c2cc3cc(Br)ccc3oc2=O)n1 | 16.8% | -1.71% (active) | 27.4% | 11.7% | 34.7% | 8.46% (active) | 15.2% | 117% | 4.71% (active) | 14.8% | 24.6% | 22.5% | 34.6% | 26.2% | 12.5% | 16% | 38.8% | 48.5% | -2.98% (active)
O=c1oc2ccc(-c3ccc(F)cc3F)cc2c(=O)n1-c1ccc(F)cc1 | -61.5% (active) | 4.34% (active) | -13.3% (active) | -3.9% (active) | 20.5% | -12.7% (active) | -24.1% (active) | -17.2% (active) | 1.33% (active) | -32.1% (active) | -26.9% (active) | 14.7% | 50.8% | 10.8% | -11% (active) | 23.5% | 3.4% (active) | -0.922% (active) | -16.9% (active)
O=C(Nc1nc2ccc([N+](=O)[O-])cc2s1)Nc1cc(Cl)ccc1I | -62.1% (active) | -23.7% (active) | -16.8% (active) | -18.3% (active) | -4.54% (active) | -3.53% (active) | -24.7% (active) | -16.8% (active) | -36.8% (active) | -44.6% (active) | -40.9% (active) | -13.6% (active) | 15.1% | 0.91% (active) | -9.56% (active) | 13.8% | -21.2% (active) | -21.5% (active) | -34.5% (active)
O=C(c1ccc(Cl)cc1)C1[C@H](c2ccc(Br)cc2)[C@@H](c2ccccc2)NC12C(=O)Nc1ccccc12 (some centres undefined) | -62.7% (active) | 4.42% (active) | -78.1% (active) | 2.46% (active) | 14.5% | -5.73% (active) | 0.681% (active) | -23.5% (active) | -0.656% (active) | -22.7% (active) | -8.78% (active) | 7.73% (active) | -25.8% (active) | 12% | 12.7% | 6.67% (active) | -30.1% (active) | -8.79% (active) | -53.1% (active)
C/C(=C\c1ccc(O)cc1O)c1ccc2ccc(O)cc2[o+]1 | 91.1% | 68.1% | 44.9% | 50.7% | 116% | 45% | 58.5% | 147% | 55.8% | 29.3% | 65.7% | 9.36% (active) | 192% | 74.4% | 103% | 47.8% | 28.7% | 90.2% | 22.1%
CCOc1ccc2ncc(C#Cc3cncc(C(=O)Nc4ccc(CN5CCN(C)CC5)c(C(F)(F)F)c4)c3)n2n1 | -75.7% (active) | -65.8% (active) | -82.9% (active) | -65.8% (active) | -66.5% (active) | -87% (active) | 30.4% | 15.9% | 7.96% (active) | -8.54% (active) | -13.3% (active) | -60.9% (active) | -87% (active) | -60.6% (active) | 45.7% | -58.2% (active) | -79.1% (active) | -28.2% (active) | -70.1% (active)
Cc1cccc(NC(=O)CSc2nc3ccc(F)cc3c(=O)n2-c2ccc(Cl)cc2)c1C | 73.1% | 75% | 64.1% | 39.6% | 108% | 37.8% | -21.6% (active) | 108% | 94.4% | 81.3% | 88.1% | 32.5% | 90.3% | 67.7% | 56.8% | 53% | 93.9% | 25.7% | 56%
O=C1Nc2ccc(Cl)cc2/C1=C/c1cccc(OCc2ccccn2)c1 | -50.6% (active) | 10.7% | -50.6% (active) | 8.26% (active) | 10.5% | -40.3% (active) | -7.95% (active) | 95% | -23.1% (active) | 4.5% (active) | -45.3% (active) | -42.6% (active) | -45.2% (active) | 4.17% (active) | 4.02% (active) | 0.125% (active) | -35.8% (active) | -1.17% (active) | -23.8% (active)
COc1ccc(-c2nc(-c3ccccc3)c(-c3ccccc3)n2-c2ccc(S(=O)(=O)Nc3ncccn3)cc2)cc1OC | 108% | 63.6% | 76.3% | 51.7% | 91.8% | 82.6% | 76.5% | 55% | 69% | 70.5% | 60.3% | 90.2% | 82.8% | 87% | 95% | 85.5% | 90.1% | 50.9% | 96.7%
O=C(c1ccc(Cl)cc1)C1[C@H](c2ccc(Br)cc2)[C@@H](c2ccccc2)NC12C(=O)Nc1ccc(Cl)cc12 (some centres undefined) | -77.7% (active) | -47.8% (active) | -92.5% (active) | -29.2% (active) | -17.4% (active) | -17.2% (active) | -92.7% (active) | -16.9% (active) | -17% (active) | -28.8% (active) | -15.4% (active) | -55% (active) | -89.5% (active) | 3.2% (active) | 11.5% | -72.4% (active) | -88% (active) | -14% (active) | -89.9% (active)
COc1ccc(/C(C)=N/N=C2C(=O)N(C)c3ccc(Br)cc32)cc1S(N)(=O)=O | 81.7% | 56.7% | 68.7% | 65.1% | 105% | 69.3% | 41% | 99.6% | 89.1% | 84.6% | 79.3% | 27.4% | 81.4% | 48.4% | 58.8% | 71.5% | 69.6% | 39.7% | 68.2%
O=C(c1ccc(Cl)cc1)C1[C@H](c2ccc(Br)cc2)[C@@H](c2ccccc2)NC12C(=O)Nc1ccc(Br)cc12 (some centres undefined) | -93.4% (active) | -61.1% (active) | -97.1% (active) | -75.7% (active) | -78.7% (active) | -39.6% (active) | -93.9% (active) | -17.1% (active) | -7.91% (active) | -33% (active) | -6.16% (active) | -56.7% (active) | -91.2% (active) | -0.87% (active) | 2.89% (active) | -78.3% (active) | -89.7% (active) | -16.6% (active) | -85.6% (active)
O=c1oc2ccc(-c3ccc(F)cc3F)cc2c(=O)n1-c1ccc(F)c(Cl)c1 | -67.4% (active) | -9.05% (active) | -17% (active) | -5.43% (active) | 11.9% | -12.7% (active) | -20.4% (active) | -20.8% (active) | -5.97% (active) | -30.7% (active) | -31% (active) | 3.87% (active) | -5.91% (active) | 10.5% | -9.67% (active) | 13% | 3.83% (active) | -0.875% (active) | -15.2% (active)
COc1ccc(-c2ccc(SCC(=O)Nc3ccc(C#N)cc3)nn2)cc1 | 114% | 95.1% | 95% | 75.4% | 108% | 80.1% | 81.4% | 124% | 95.9% | 94.4% | 91% | 88.8% | 101% | 83.8% | 91.6% | 88.4% | 121% | 67.8% | 83.7%
CC(=O)Nc1ccc(-c2cn(-c3cccc(C(=O)Nc4cc(C(F)(F)F)cc(C(F)(F)F)c4)c3)nn2)cn1 | -38.6% (active) | -25.7% (active) | -50.1% (active) | 1.1% (active) | -10.4% (active) | -26.2% (active) | -44.3% (active) | -30.2% (active) | -25.4% (active) | -37.1% (active) | -43.7% (active) | -32.8% (active) | -10.6% (active) | -24.6% (active) | -21.1% (active) | -38.4% (active) | -30.9% (active) | -9.63% (active) | 1.76% (active)
CS(=O)(=O)Nc1ccc(-c2ccc3c(c2)ncn3-c2ccc(NC(=O)Nc3ccc(Cl)c(C(F)(F)F)c3)cc2)cc1 | -83% (active) | -60.3% (active) | -68.7% (active) | -65.1% (active) | -6.45% (active) | -63.7% (active) | -55.2% (active) | -85.9% (active) | -31.7% (active) | -36.8% (active) | -28.6% (active) | -34.8% (active) | -84.9% (active) | -47.2% (active) | -53.4% (active) | -43.1% (active) | -54.3% (active) | -33.2% (active) | -1.05% (active)
